Holding throughout (experiment): qHTS profiling for inhibitors of Plasmodium falciparum proliferation (AID 504749); note: nearly all actives have a fitted effect of over 60% in size
What all share (conditions): P. falciparum in erythrocytes, SYBR Green DNA, 72 h; series mostly up to 28.7 µM
(In general: qHTS replaces the single test concentration by a dilution series.)

One test concerns CP325. An outline of the steps: (§1)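 Parasite proliferation within erythrocytes, 72 h exposure. Endpoint: SYBR Green I fluorescence after overnight lysis at room temperature. Controls: 0.29 uM artemisinin, DMSO.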
A further test concerns CP329. An outline of the steps: as §1
The subject of the next test is CP335. An outline of the steps:
as §1

In a further test the test system is DFO2036. In outline:
as §1

The next test concerns DIV17. In outline:
as §1

For another test, the system named is DIV30. An outline of the steps: as §1
For another test, the system named is Dd2. In outline: as §1
Another test relates to ECU. An outline of the steps: as §1
A further test deals with FAB9. In outline: as §1
The test system of the next test is GB4. An outline of the steps: as §1
The test system of another test is HB3. An outline of the steps: as §1
A further test deals with ICS. An outline of the steps:
as §1

In a further test the test system is JCK. An outline of the steps: as §1
A further test deals with N140. In outline: as §1
The subject of a further test is P93_24. In outline:
as §1

The next test concerns P94_40. In outline: as §1
For the next test, the system named is PAD. In outline:
as §1

The next test relates to PC15. An outline of the steps: as §1
A further test deals with PC26. In outline: as §1
The test system of another test is DIV14. In outline:
as §1

Results filed as inconclusive are left out. The source made the active and inactive calls. Calls come from the whole dose curve; as a rule, active = well fitted inhibition curve with a large enough effect; inconclusive = small, poorly fitted or top-dose-only effect; inactive = flat fitted curve, though single readings scatter.
Potency is the fitted concentration of half-maximal effect.

Regarding `Cc1[nH]cnc1CN1CCc2c(c3ccccc3n2C)C1=O`, the Potency entry in the test on CP325, in the test with CP329, with CP335, in the test on DFO2036, in the test on DIV17 and with DIV30 was “inactive” each time. For the same molecule, the Potency entry with Dd2, in the test with ECU, with FAB9, with GB4, with HB3 and in the test on ICS was “inactive” throughout. The Potency result with JCK, with N140, with P93_24, with P94_40, in the test on PAD and in the test on PC15 was “inactive” in each case. For the same molecule, the Potency entry in the test with PC26 was “inactive”.
Regarding `O=C(CCN1CCN(CCO)CC1)N1c2ccccc2Sc2ccc(C(F)(F)F)cc21`, the Potency entry with CP329, in the test on FAB9, in the test with JCK and in the test on PAD was “inactive” in each case. The Potency was 9.53 µM (active) in the test with DIV14; 9.53 µM (active) in the test on DIV17; 11.2 µM (active) with Dd2; 11.2 µM (active) with ICS; 12.6 µM (active) in the test with N140; 12.6 µM (active) in the test with P93_24.
For `CN(C)c1ccc(C(=C2C=CC(=[N+](C)C)C=C2)c2ccccc2)cc1`, the Potency with CP325 was 12 µM (active); in the test on CP335, 4.78 µM (active); in the test on DIV17, 6.01 µM (active); in the test on Dd2, 11.2 µM (active); in the test on GB4 it was 4.26 µM (active); in the test with HB3, 11.2 µM (active). In addition, the results for the Potency in the test with ICS and in the test on P93_24 were 2.24 µM (active) and 10 µM (active), respectively. Moreover, the Potency entry in the test on FAB9 and in the test with JCK was “inactive” in each case.
As to `c1ccc2sc(SN3CCOCC3)nc2c1`, the Potency entry in the test on CP325, in the test with CP329, in the test on CP335, with DFO2036, in the test on DIV30 and with FAB9 was “inactive” in each case. The Potency entry with GB4, with HB3, in the test with JCK, in the test on P94_40, in the test with PC15 and with PC26 was “inactive” in each case. Besides, the Potency in the test on ICS was 12.6 µM (active).
As for `Cc1cc(O)c2ccccc2c1O`, the Potency entry in the test on CP325, in the test on CP329, with DFO2036, in the test on DIV30, in the test on ECU and in the test on FAB9 was “inactive” each time. Moreover, the Potency entry in the test with HB3, with JCK, in the test with N140, in the test on P93_24, in the test on P94_40 and in the test on PAD was “inactive” each time. In addition, in the test on PC15, the Potency result is “inactive”.
Regarding `O=C(OCc1ccccc1)c1ccccc1`, the Potency entry in the test on CP325, in the test on CP329, in the test with CP335, with DFO2036, in the test with DIV14 and in the test with DIV30 was “inactive” in each case. Moreover, the Potency result in the test on Dd2, in the test with ECU, with FAB9, with GB4, in the test with HB3 and with ICS was “inactive” throughout. Also, the Potency result in the test on JCK, in the test on N140, in the test with P93_24, in the test on P94_40, in the test with PAD and in the test with PC15 was “inactive” throughout. Besides, the Potency result with PC26 was “inactive”.
Regarding `CN1[C@@H](CC(=O)c2ccccc2)CCC[C@H]1C[C@H](O)c1ccccc1`, the Potency result in the test with CP325, in the test with CP335, with FAB9 and in the test with HB3 was “inactive” throughout. Further, the Potency in the test with DIV14 is 13.5 µM (active); in the test on DIV17 it was 10.7 µM (active); in the test on Dd2 it was 10 µM (active); with GB4, 10.7 µM (active); in the test with ICS it was 11.2 µM (active); in the test with N140, 17.8 µM (active). Besides, the Potency in the test on P94_40 was 11.2 µM (active).
As to `C[S+](CC[C@H](N)C(=O)O)C[C@H]1O[C@@H](n2cnc3c(N)ncnc32)[C@H](O)[C@@H]1O` (some centres undefined), the Potency result in the test with CP325, in the test on CP329, with CP335, in the test with DIV14, with DIV17 and in the test on DIV30 was “inactive” in each case. Further, the Potency result in the test on Dd2, in the test with FAB9, with GB4, with HB3, in the test with ICS and with JCK was “inactive” throughout. In addition, the Potency result in the test on PC15 and in the test on PC26 was “inactive” in each case. Moreover, the Potency in the test on N140 is 1 µM (active).
In the case of `CCCSc1ccc2nc(NC(=O)OC)[nH]c2c1`, the Potency result in the test with CP325, with CP329, with CP335, in the test with DFO2036, in the test on DIV14 and in the test with DIV17 was “inactive” each time. Further, the Potency result in the test on Dd2, with ECU, in the test on FAB9, with GB4, with HB3 and in the test with ICS was “inactive” throughout. The Potency entry in the test on JCK, with N140, in the test with P93_24, in the test on PAD, in the test on PC15 and with PC26 was “inactive” throughout.
With `COC(=O)C1=C(C)NC(C)=C(C(=O)OCC(C)C)C1c1ccccc1[N+](=O)[O-]` (centres undefined), the Potency in the test on CP325 is 12 µM (active); in the test on DIV14, 10.7 µM (active); in the test with DIV30, 16.9 µM (active); in the test with ECU, 10 µM (active); in the test with GB4, 12 µM (active); with ICS, 3.55 µM (active). The Potency in the test with P93_24 is 10 µM (active).
For `NC(=O)C(c1ccccc1)(c1ccccc1)[C@@H]1CCN(CCc2ccc3c(c2)CCO3)C1`, the Potency entry in the test with CP325, in the test on FAB9, in the test on HB3, with JCK and in the test on PAD was “inactive” in each case. Besides, the Potency with DIV14 is 7.57 µM (active); with DIV17, 10.7 µM (active); in the test with Dd2, 5.01 µM (active); in the test with ICS, 7.08 µM (active).

Source of the values: PubChem BioAssay (NCATS).
